Activity calls are given as the source filed them.

In PubChem BioAssay one finds z-score and composite z-score data, which are given here for nine compounds.

Experiment [1] can be described thus: adipocyte viability effects, profiling panel, cell-based, 3T3-L1 adipocytes, calcein-AM fluorescence, 48 h, basal (AID 1163). As to conditions: 3T3-L1 adipocytes viability, higher = more signal.
A short description of experiment [2]: HepG2 cell viability effects, profiling panel, calcein-AM fluorescence, 48 h, basal (AID 1164). To be noted: higher = more signal.
A short description of experiment [3]: MM1S cell viability effects, profiling panel, calcein-AM fluorescence, 48 h, basal (AID 1165).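 Further: viability of MM1S multiple myeloma cells under basal unstimulated conditions.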 To be noted: higher = more signal.
The nature of experiment [4]: basal RPMI8226 viability, no added stimulus, profiling panel, cell-based, calcein-AM fluorescence, 48 h, PK04 Diversity Set (AID 1166).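 Further: cells grown under basal conditions without added stimulus.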 To be noted: RPMI8226 myeloma viability, higher = more signal.
The nature of experiment [5]: basal HepG2 mitochondrial membrane potential changes, profiling panel, cell-based, JC-1 fluorescence, 24 h, 100 nL compound (AID 1167). To be noted: higher = more signal.
Experiment [6] can be described thus: basal 3T3-L1 adipocyte mitochondrial potential changes, profiling panel, cell-based, JC-1 fluorescence, 3T3-L1 adipocytes, 24 h, 100 nL compound (AID 1168). To be noted: JC-1 mitochondrial fluorescence, higher = more signal, called active from +8 up or from −8 down.
Experiment [7] in a line: basal RPMI8226 mitochondrial membrane potential changes, profiling panel, cell-based, JC-1 fluorescence, 24 h, 100 nL compound (AID 1169). As to conditions: RPMI8226 myeloma, JC-1 mitochondrial potential fluorescence, higher = more signal.
A short description of experiment [8]: basal MM1S mitochondrial membrane potential changes, profiling panel, cell-based, JC-1 fluorescence, 24 h, 100 nL compound (AID 1170). To be noted: higher = more signal.
Experiment [9] is described as follows: A549 lung cancer cell viability effects, profiling panel, resazurin fluorescence, 24 h, PK04 Diversity Set (AID 1171). To be noted: higher = more signal, called active from +8 up or from −8 down. For orientation: Resazurin is reduced to fluorescent resorufin, in cell work by metabolically active cells.
Experiment [10] can be described thus: HepG2 liver cancer cell viability effects, profiling panel, resazurin fluorescence, 24 h, PK04 Diversity Set (AID 1172). As to conditions: higher = more signal.
Experiment [11] can be described thus: basal S. cerevisiae growth modulation, no modifier, primary screen, OD600, strain BY4716, 24 h, basal condition (AID 1173). To be noted: OD600, 24 h, higher = more signal, called active from +8 up or from −8 down.
Experiment [12] can be described thus: MM1S myeloma cell viability, profiling panel, resazurin fluorescence, basal, 24 h, PK04 Diversity Set (AID 1174).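 Further: MM1S multiple myeloma cell line.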 To be noted: higher = more signal, called active from +8 up or from −8 down.
The target of experiment [13] is Dihydroorotate dehydrogenase (quinone), mitochondrial (Plasmodium falciparum (isolate 3D7)) (UniProt Q08210). Kind of experiment: PfDHODH enzyme inhibitors, primary screen, biochemical, C-terminal His tag, absorbance 600 nm (AID 1175).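 Further: recombinant parasite enzyme with a five histidine tag at its C terminus.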 As to conditions: DCIP absorbance 600 nm, higher = more signal, called active from +8 up or from −8 down.
Sequence of Dihydroorotate dehydrogenase (quinone), mitochondrial (Plasmodium falciparum (isolate 3D7)) (Q08210 whole entry, looked up): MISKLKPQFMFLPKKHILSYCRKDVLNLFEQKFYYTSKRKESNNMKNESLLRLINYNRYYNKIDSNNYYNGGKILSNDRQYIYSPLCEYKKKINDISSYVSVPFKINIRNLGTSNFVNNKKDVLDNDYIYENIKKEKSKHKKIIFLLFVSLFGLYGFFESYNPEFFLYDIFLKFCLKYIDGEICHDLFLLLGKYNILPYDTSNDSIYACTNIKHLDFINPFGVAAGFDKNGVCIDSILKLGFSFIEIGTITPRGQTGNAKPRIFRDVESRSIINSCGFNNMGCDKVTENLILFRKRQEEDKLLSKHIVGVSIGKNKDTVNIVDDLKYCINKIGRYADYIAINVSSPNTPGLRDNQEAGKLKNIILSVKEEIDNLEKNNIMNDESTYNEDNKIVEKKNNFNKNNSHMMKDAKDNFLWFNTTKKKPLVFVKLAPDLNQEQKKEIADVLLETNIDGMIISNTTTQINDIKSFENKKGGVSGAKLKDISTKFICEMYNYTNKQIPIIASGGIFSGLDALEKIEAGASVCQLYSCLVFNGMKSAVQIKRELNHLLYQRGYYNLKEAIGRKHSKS
The nature of experiment [14]: S. cerevisiae RM11-1a growth modifiers, primary screen, strain RM11-1a, OD600, basal, 24 h (AID 1177).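 Further: cultures grown under basal conditions with no added stressor.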 As to conditions: OD600, 24 h, higher = more signal, called active from +8 up or from −8 down.
The nature of experiment [15]: E. coli acrAB mutant growth effects, primary screen, E. coli filamentation inducers, strain DRC39, OD650, 24 h (AID 1178).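 Further: growth measured as culture turbidity by optical density at 650 nm.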 As to conditions: higher = more signal, called active from +8 up or from −8 down.
Experiment [16] can be described thus: E. coli acrAB mutant growth effects, primary screen, E. coli filamentation inducers, strain DRC39, OD650, 48 h (AID 1179).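 Further: screen aims at cell division blockers that make cells filament.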 To be noted: E. coli DRC39 delta-acrAB growth, higher = more signal, called active from +8 up or from −8 down.
Experiment [17] in a line: RPMI8226 myeloma cell viability, profiling panel, resazurin fluorescence, basal, 24 h, PK04 Diversity Set (AID 1180).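 Further: RPMI8826 multiple myeloma cell line at 5000 cells per well.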 As to conditions: higher = more signal.
Experiment [18] addresses E3 ubiquitin-protein ligase XIAP (Homo sapiens) (UniProt P98170). Kind of experiment: XIAP binders, primary screen, biophysical, small-molecule microarray, fluorescence 635 nm (AID 1181).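 Further: score merges 667 nm emission and signal to noise over triplicate slides.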 As to conditions: small-molecule microarray binding, higher = more signal.
The test system of experiment [19] is XIP peptide (Xip251-270) binding. Kind of experiment: small-molecule binders of XIP peptide, primary screen, biochemical, small-molecule microarray, fluorescence 635/667 nm, 0.1 µg/mL protein (AID 1182). To be noted: fluorescent protein binding, 635 nm, higher = more signal, called active from +8 up or from −8 down.
In another experiment the test system is XIP peptide (Xip251-270). The experiment can be described thus: small-molecule binders of XIP peptide, primary screen, biochemical, small-molecule microarray, fluorescence 635/667 nm, 0.5 µg/mL protein (AID 1183). To be noted: small-molecule microarray binding, fluorescence 635 nm; higher = more signal.

Sequence of E3 ubiquitin-protein ligase XIAP (Homo sapiens) (P98170 whole entry, looked up): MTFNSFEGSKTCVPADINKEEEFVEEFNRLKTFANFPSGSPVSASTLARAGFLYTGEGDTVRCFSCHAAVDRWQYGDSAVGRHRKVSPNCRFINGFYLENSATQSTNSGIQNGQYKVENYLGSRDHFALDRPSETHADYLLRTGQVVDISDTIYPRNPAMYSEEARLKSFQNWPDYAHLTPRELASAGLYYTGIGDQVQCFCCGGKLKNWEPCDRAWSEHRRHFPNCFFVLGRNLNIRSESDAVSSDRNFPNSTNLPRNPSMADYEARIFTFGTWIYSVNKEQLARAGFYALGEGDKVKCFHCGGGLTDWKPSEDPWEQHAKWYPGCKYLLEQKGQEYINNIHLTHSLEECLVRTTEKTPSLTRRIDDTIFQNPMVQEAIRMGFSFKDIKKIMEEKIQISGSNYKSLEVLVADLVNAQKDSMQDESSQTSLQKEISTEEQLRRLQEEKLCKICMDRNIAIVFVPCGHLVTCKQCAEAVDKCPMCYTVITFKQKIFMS

Consider `CC(C)(C)OC(=O)CC[C@@]12N=C(c3ccc(OCCCO)cc3)O[C@@H]1c1ccccc1N(Cc1ccccc1)C2=O`, for which the z-score in experiment [1] is 1.87; in experiment [2], -0.186; in experiment [3] it was -1.9; in experiment [4], -3.34; in experiment [5] it was 0.624; in experiment [6] it was 1.69 (inactive). Further, the z-score is -0.778 in experiment [7]; 1.44 in experiment [8]; 0.345 (inactive) in [9]; 0.375 in [10]; -0.075 (inactive) in experiment [11]; -0.0313 (inactive) in experiment [12]. Moreover, the z-score in [14] was 1.17 (inactive); in experiment [15], 1.59 (inactive); in experiment [16], 0.358 (inactive); in experiment [17] it was 0.574. Besides, the composite z-score was 0.463 (inactive) in [13], -0.635 in [18], 1.63 (inactive) in experiment [19] and 0.693 in the experiment with XIP peptide (Xip251-270).
Turning to `COC(=O)C1=CC(c2ccc(CO)cc2)=CC(C2CC2)N(C)C=C1C(=O)OC` (stereo not given), the z-score in [1] is 1.31; in experiment [2], 0.295; in experiment [3] it was 1.07; in experiment [4], -0.503; in experiment [5], 1.47; in experiment [6], 0.935 (inactive). Besides, the z-score in experiment [7] was 0.515; in experiment [8], 1.12; in experiment [9] it was 0.419 (inactive); in experiment [10], 0.578; in experiment [11], -2.82 (inactive); in experiment [12] it was 0.833 (inactive). Moreover, the z-score in [14] was -3.29 (inactive); in [15], 0.983 (inactive); in [16], 1.28 (inactive); in experiment [17], 0.842. Also, the composite z-score is -0.782 (inactive) in [13], -0.0388 in experiment [18], 1.8 (inactive) in [19] and -0.407 with XIP peptide (Xip251-270).
For `C=CCN1C(=O)[C@@]2(O[C@@H](CCO)[C@H]([Si](C)(C)c3ccc(OC)cc3)[C@H]2C)c2cc(N(C=O)c3ccccc3)ccc21`, the z-score in experiment [1] is 0.412; in experiment [2], -4.73; in [3] it was -2.68; in experiment [4], -4.39; in experiment [5], -2.22; in experiment [6] it was 1.53 (inactive). Also, the z-score in [7] is -1.05; in experiment [8] it was -2.14; in experiment [9], -4.7 (inactive); in [10], -6.2; in experiment [11] it was -0.425 (inactive); in [12], -8.88 (active). For the same compound, the z-score in experiment [14] was -0.592 (inactive); in experiment [15] it was 2.62 (inactive); in experiment [16], 1.81 (inactive); in experiment [17], -6.21. Besides, the composite z-score in experiment [13] was -0.459 (inactive); in experiment [18] it was -0.0203; in [19] it was 0.527 (inactive); with XIP peptide (Xip251-270), 0.345.
As for `C=C(COC)/C(=C/C[C@H](OC(C)=O)c1ccc(CO)o1)c1cnc2ccccc2c1`, the z-score is 0.788 in [1]; -0.957 in [2]; -1.42 in [3]; -0.182 in experiment [4]; 0.117 in [5]; 0.411 (inactive) in [6]. Besides, the z-score was 0.624 in experiment [7]; -0.271 in experiment [8]; 0.445 (inactive) in [9]; 0.441 in [10]; -1.24 (inactive) in [11]; 1.04 (inactive) in [12]. Further, the z-score is -0.819 (inactive) in experiment [14], 1.48 (inactive) in experiment [15], 0.383 (inactive) in experiment [16] and 0.981 in experiment [17]. The composite z-score in experiment [13] is -7.31 (inactive); in experiment [18], 0.292; in experiment [19], 1.5 (inactive); with XIP peptide (Xip251-270) it was 0.807.
As for `CC(CO)N1C(=O)[C@@H]2C3C(=O)OCCC/C=C\[C@H]3OC23C=CCN(Cc2ccccc2)C(=O)[C@@H]13` (stereo not given in full), the z-score is -0.154 in [1]; 0.547 in experiment [2]; 2.05 in [3]; -0.172 in [4]; 0.797 in experiment [5]; 1.86 (inactive) in experiment [6]. For the same compound, the z-score in experiment [7] was -0.0742; in experiment [8], 0.322; in experiment [9], 0.754 (inactive); in experiment [10], 0.918; in experiment [11] it was -0.703 (inactive); in [12], 0.462 (inactive). Moreover, the z-score in experiment [14] is -0.985 (inactive); in [15], 1.6 (inactive); in [16], 1.97 (inactive); in experiment [17] it was 0.526. Besides, the composite z-score in [13] was -0.761 (inactive); in experiment [18] it was -0.0333; in experiment [19], -0.554 (inactive); with XIP peptide (Xip251-270), -0.736.
With `COc1c(C)cc(-c2cc3c(c(CCc4ccccc4)n2)[Si](C(C)C)(C(C)C)OC3)cc1C`, the z-score was 1.27 in experiment [1]; -0.277 in experiment [2]; -1.5 in experiment [3]; 0.0965 in experiment [4]; -2.26e-05 in experiment [5]; 0.334 (inactive) in experiment [6]. Also, the z-score was 0.667 in [7]; 0.168 in experiment [8]; 1.38 (inactive) in experiment [9]; 1.64 in [10]; -0.966 (inactive) in [11]; 1.93 (inactive) in experiment [12]. In addition, the z-score in experiment [14] was -1.43 (inactive); in experiment [15], 1.75 (inactive); in [16] it was 1.08 (inactive); in [17] it was 1.37. Further, the composite z-score was -0.545 (inactive) in experiment [13], -0.172 in experiment [18], 0.461 (inactive) in [19] and -0.436 with XIP peptide (Xip251-270).
For the compound `C[N+](C)(C)CCCCNC(=O)[C@@H]1C[C@@H]2C(=O)NCC(=O)N2[C@@H]1c1cccc(OCCO)c1`, the z-score in experiment [1] is -0.0369; in experiment [2] it was 0.653; in experiment [3] it was 0.499; in experiment [4], 0.089; in [5], 1.04; in experiment [6], 0.294 (inactive). In addition, the z-score in experiment [7] was -0.361; in [8], -0.552; in experiment [9], -0.105 (inactive); in [10], 0.165; in experiment [11], -0.0902 (inactive); in experiment [12] it was 1.38 (inactive). Moreover, the z-score in [14] is -1.21 (inactive); in experiment [15], 1.87 (inactive); in [16] it was 1.77 (inactive); in experiment [17] it was 0.356. Also, the composite z-score in experiment [13] was -27.8 (active); in experiment [18] it was 0.602; in [19], 0.71 (inactive); in the experiment on XIP peptide (Xip251-270), 0.865.
As to `C=CC[C@]1(C(=O)N2CCCCC2)COC(c2ccc(OCCCO)cc2)=N1`, the z-score is 1.98 in experiment [1]; -2.29 in experiment [2]; -3.6 in [3]; -2.3 in experiment [4]; -0.223 in experiment [5]; 0.322 (inactive) in experiment [6]. Besides, the z-score in experiment [7] is -0.749; in experiment [8], -0.435; in experiment [9], -0.585 (inactive); in [10], 1.55; in experiment [11], -6.59 (inactive); in [12], -0.863 (inactive). The z-score is 0.474 (inactive) in [14], 2.98 (inactive) in experiment [15], 0.693 (inactive) in experiment [16] and 0.909 in experiment [17]. The composite z-score in experiment [13] was -0.0606 (inactive); in experiment [18], -0.17; in experiment [19], 0.502 (inactive); with XIP peptide (Xip251-270) it was 0.54.
In the case of `COc1ccc([Si](C)(C)[C@@H]2[C@@H](CC(=O)N3CCC[C@H]3CO)O[C@]3(C(=O)N(Cc4ccc(I)cc4)c4ccccc43)[C@H]2C)cc1`, the z-score was 2.59 in experiment [1]; -2.95 in experiment [2]; -2.58 in experiment [3]; -4.35 in experiment [4]; 2.47 in experiment [5]; 1.67 (inactive) in experiment [6]. For the same compound, the z-score in experiment [7] was -1.04; in experiment [8] it was -0.818; in experiment [9], -2.59 (inactive); in [10], -1.37; in experiment [11], -1.91 (inactive); in [12], -2.56 (inactive). Further, the z-score was -0.289 (inactive) in [14], 1.66 (inactive) in [15], 0.78 (inactive) in experiment [16] and -2.59 in experiment [17]. The composite z-score is 0.413 (inactive) in experiment [13], 0.0368 in experiment [18], 0.564 (inactive) in [19] and 0.534 in the experiment with XIP peptide (Xip251-270).
